Bioassay records (PubChem)
Most compounds without a hit are left out; they make up all but 0.54% or so of the library.
Vc quorum ag = induces V. cholerae light production without autoinducers. activation, % at 18.7 µM. V. cholerae BH1578 lux reporter, luminescence, 6 h. actives 0.16% (n = 350,000). AID 588436; in the data active means activation mostly above about 9.7%, no sharp cut-off
BioA inh = inhibitors of Mycobacterium tuberculosis BioA enzyme. purified M. tuberculosis BioA enzyme, plate reader. inhibition, % at 9.99 µM. actives 0.096% (n = 360,000). AID 602481; in the data active means inhibition above about 40%
TcdB GH inh = blocks C. difficile toxin B glycohydrolase activity; P18177; TcdB glycohydrolase enzymatic assay, plate reader; inhibition, % at 9.99 µM; actives 0.24% (n = 350,000); AID 652162; in the data active means inhibition above about 10%
FadD28 FP inh = M. tuberculosis FadD28 bisubstrate binding inhibition; FadD28 bisubstrate probe binding, fluorescence polarization; inhibition, % at 12.5 µM; actives 0.22% (n = 360,000); AID 588549; in the data active means inhibition above about 8.5%, passing the limit was not always enough
Active calls of the source: *; i = inactive; ? = inconclusive; . = no result given; + = active, no number.

SMILES | Vc quorum ag | BioA inh | TcdB GH inh | FadD28 FP inh
Cc1onc(-c2c(F)cccc2Cl)c1C(=O)Nc1nnc(C(F)(F)F)s1 | 8 | 2 | 16* | -3
CC(=O)c1ccc(Nc2ccc(-c3ccccc3F)nn2)cc1 | -1 | . | 10* | -3
Cc1ccccc1-c1cnc2c(c1)C(=O)N([C@@H](C)CO)C[C@@H](C)[C@@H](CN(C)CC1CC1)O2 | . | 4 | . | .
C[C@@H]1CN([C@@H](C)CO)C(=O)c2cc(NC(=O)Nc3ccc(C(F)(F)F)cc3)ccc2O[C@@H](C)CCCCO[C@H]1CN(C)S(=O)(=O)c1cccs1 | . | 0 | 0 | .
N#C/C(=C/c1ccco1)C(N)=S | 0 | . | 0 | 15*
COc1ccccc1CNC(=O)C[C@@H]1C=C[C@@H](NC(=O)CN(C)C)[C@@H](CO)O1 | . | -1 | -2 | .
C[C@H]1CN([C@@H](C)CO)C(=O)c2cc(NC(=O)Cc3cn(C)c4ccccc34)ccc2O[C@H]1CN(C)Cc1ccc(C(F)(F)F)cc1 | . | -1 | 1 | .
C[C@H](CO)N1C[C@H](C)[C@H](CN(C)C(=O)Nc2cccc3ccccc23)Oc2ccc(NC(=O)Nc3ccc4c(c3)OCO4)cc2CC1=O | . | -1 | -2 | .
C[C@H]1CN([C@@H](C)CO)S(=O)(=O)c2ccc(C3=CCCCC3)cc2O[C@H]1CN(C)C(=O)C1CCOCC1 | . | -3 | 0 | .
C/C(=N\NC(N)=S)c1ccc2c(c1)OCCO2 | -2 | . | 12* | -1
COCC(=O)Nc1ccc2c(c1)C(=O)N(C)C[C@@H](OC)[C@H](C)CN(C(C)=O)[C@@H](C)CO2 | . | -2 | -2 | .
CCC(=O)N(C)C[C@@H]1Oc2ncc(Br)cc2C(=O)N([C@@H](C)CO)C[C@@H]1C | . | -1 | 0 | .
C[C@@H]1CCCCO[C@H](CN(C)C(=O)Nc2ccccc2)[C@H](C)CN([C@@H](C)CO)C(=O)c2cc(NS(=O)(=O)c3ccc(Cl)cc3)ccc2O1 | . | 0 | 0 | .
CCOCCCNC(=O)c1cc2c(s1)-c1ccccc1SC2 | 0 | -1 | -7 | -4
COc1ccc(-c2nc3ccc(Cl)cn3c2Cc2cccc(Cl)c2)cc1OC | . | 24 | 1 | -10
COc1cccc(C(=O)OCC(=O)Nc2cc(C)on2)c1OC | i | -1 | 10* | 0
Cc1ccc(S(=O)(=O)Oc2ccccc2/C=C2/SC(=O)NC2=O)cc1 | -1 | . | 10* | -5
CC(C)NC(=O)N[C@H]1CC[C@@H](CC(=O)O)O[C@H]1CO | . | -1 | 0 | .
CO[C@@H]1CN(C)C(=O)c2cc(NC(=O)NC(C)C)ccc2OC[C@@H](C)N(S(C)(=O)=O)C[C@H]1C | . | 0 | 16* | .
COc1cc(C2C(C#N)=C(N)OC3=C2C(=O)CCC3)c([N+](=O)[O-])cc1OC (configuration not stated) | 0 | . | . | 21*
CN(C)CCNC(=O)c1cc2c(s1)-c1ccc(Cl)cc1SC2 | 0 | 0 | 12* | -28
CC1=NN(c2ccccc2)C(=O)/C1=C/c1c(O)n(-c2ccc(F)cc2)[nH]c1=O | -1 | 0 | . | 19*
Oc1c(Br)cc(/C=N/n2c(-c3ccccc3)n[nH]c2=S)c(O)c1Br | i | 13 | . | ?
O=Nc1c(O)n(Cc2ccc(Cl)cc2)c2ccccc12 | 226* | 6 | . | -3
O=C(NCc1ccc(F)cc1)C(Cc1ccccc1)NS(=O)(=O)c1cccs1 (configuration not stated) | i | -1 | 2 | 25*
SMILES | Vc quorum ag | BioA inh | TcdB GH inh | FadD28 FP inh
COc1ccccc1NC(=O)c1cc2c(CO)cnc(C)c2oc1=Nc1ccc(OC)c(OC)c1 | i | -6 | 1 | -1
Cc1cc(Nc2ccccc2)nc(-c2ccccc2O)n1 | i | 1 | . | -4
COc1ccc(CNC(=O)C[C@@H]2CC[C@H]3[C@@H](COc4ccc(NC(=O)C5CC5)cc4C(=O)N3C)O2)cc1 | . | -2 | -1 | .
Cc1cccc(C(=O)NNC(=O)c2ccc(Cl)cc2)c1O | 50* | -3 | . | -1
Oc1ccc(-c2nc3cnccn3c2Nc2ccc3c(c2)OCCO3)cc1 | 0 | 21 | 20* | -2
Cc1cccn2c(=O)nc(SCC(=O)c3ccc(Cl)cc3)nc12 | 89* | 6 | 0 | -1
Nc1ccc(-c2nc3ccc(N)cc3[nH]2)cc1 | i | . | 8 | 14*
CC(=O)C(Sc1nn(C)c(=S)s1)C(=O)Nc1ccccc1 (configuration not stated) | 25* | 0 | . | -3
O=c1cc2c(=O)oc3cc(O)c(O)oc3c2c(O)c1O | -8 | 1 | -5 | 11*
COc1cccc(NC(=O)Cn2c(=O)oc3ccccc32)c1 | -3 | . | -2 | 39*
Cn1c(=O)[nH]c(=O)c2c1[nH]c(=S)n2CCCc1ccccc1 | 0 | -2 | 12* | 0
CCC(=O)N1CC2(C1)CN(C(=O)CN1CCOCC1)[C@@H](CO)c1c2c2ccc(OC)cc2n1C | . | . | -1 | .
COc1cc(/C=C(/NC(=O)c2ccccc2)C(=O)Nc2ccc(O)cc2)c([N+](=O)[O-])cc1OC | -1 | . | 13* | -3
C[C@H](CO)N1C[C@H](C)[C@@H](CN(C)Cc2ccccc2)Oc2ccc(NS(=O)(=O)c3ccc(Cl)cc3)cc2C1=O | . | 1 | 0 | .
COc1ccc(/C=C/c2nc3ccccc3n2C)cc1 | 0 | . | 13* | -1
Cc1ccc(C(=O)Nc2ncc([N+](=O)[O-])s2)cc1 | 3 | 0 | 21* | 2
CC(C)NC(=O)Nc1ccc2c(c1)C(=O)N([C@@H](C)CO)C[C@H](C)[C@H](CN(C)C(=O)CCC(F)(F)F)OCCCC[C@@H](C)O2 | . | 1 | 0 | .
COc1ccc(NS(=O)CCCc2ccccc2)cc1 (configuration not stated) | . | 2 | 11* | 1
O=C(O)CSC(C(=O)Nc1ccc(C(F)(F)F)cc1)c1ccccc1 (configuration not stated) | -1 | 0 | . | 10*
COc1cc(/C=C2\C(=O)NC(=O)N(c3ccccc3)C2=O)c([N+](=O)[O-])cc1OC | i | -4 | 2 | -1
COc1ccccc1-c1ccc([C@@H]2[C@@H](C#N)N(C(=O)NC3CCCC3)[C@@H]2CO)cc1 | . | . | -1 | .
COc1ccc(NC(=O)c2cc3c(CO)cnc(C)c3oc2=Nc2cccc(C)c2)c(OC)c1 | 20* | 3 | 1 | -2
C/C(Cl)=C\Cn1c(O)c(N=O)c2ccccc21 | + | . | 0 | ?
CCOCCCNC(=O)C1CC(=O)N(CCc2ccc(C)cc2)C1 (configuration not stated) | 0 | -1 | 0 | 2
CCCCN(C)c1c(C)nc2ccc(C(=O)NCc3cccs3)cn12 | 0 | 0 | 18* | -4
O=C(C[C@H]1C=C[C@H](NC(=O)c2cccnc2)[C@H](CO)O1)NCc1ccncn1 | . | . | -1 | .
CCCNC(=O)N(C)C[C@H]1Oc2ncc(C3=CCCC3)cc2C(=O)N([C@H](C)CO)C[C@@H]1C | . | 1 | 0 | .
